# Laboratory results: PubChem BioAssay AID927 (National Center for Advancing Translational Sciences (NCATS), 2007)
# About 65 (0.1%) of roughly 60,000 compounds were called active. A call without a number means that no potency is given here. Many of the other results were omitted from the sample, so actives are more common in it than they were. Values without a mark were called inactive. Calls come from the whole dose curve; as a rule, active = well fitted inhibition curve with a large enough effect; inconclusive = small, poorly fitted or top-dose-only effect; inactive = no such curve, though single readings can be large or run the other way.
# Molecular target: Ubiquitin carboxyl-terminal hydrolase 2 (Homo sapiens) (UniProt O75604)
# Test: qHTS Assay for Inhibitors of Ubiquitin-specific Protease USP2a; note: nearly all actives have a fitted effect of over 60% in size
# Settings: USP2a enzymatic assay; Potency: qHTS inhibition; series mostly up to 38.3 µM
# Procedure, shortened: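 Inhibition is measured in a cell-free coupled assay with 20 nM USP2 core, 20 nM Ub-PLA2 and 20 uM NBD C6-HPC, 2.5 h incubation. Activity normalized to NEM control.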
# Potency is the fitted concentration of half-maximal effect.
# Sequence of Ubiquitin carboxyl-terminal hydrolase 2 (Homo sapiens) (O75604 whole entry, looked up): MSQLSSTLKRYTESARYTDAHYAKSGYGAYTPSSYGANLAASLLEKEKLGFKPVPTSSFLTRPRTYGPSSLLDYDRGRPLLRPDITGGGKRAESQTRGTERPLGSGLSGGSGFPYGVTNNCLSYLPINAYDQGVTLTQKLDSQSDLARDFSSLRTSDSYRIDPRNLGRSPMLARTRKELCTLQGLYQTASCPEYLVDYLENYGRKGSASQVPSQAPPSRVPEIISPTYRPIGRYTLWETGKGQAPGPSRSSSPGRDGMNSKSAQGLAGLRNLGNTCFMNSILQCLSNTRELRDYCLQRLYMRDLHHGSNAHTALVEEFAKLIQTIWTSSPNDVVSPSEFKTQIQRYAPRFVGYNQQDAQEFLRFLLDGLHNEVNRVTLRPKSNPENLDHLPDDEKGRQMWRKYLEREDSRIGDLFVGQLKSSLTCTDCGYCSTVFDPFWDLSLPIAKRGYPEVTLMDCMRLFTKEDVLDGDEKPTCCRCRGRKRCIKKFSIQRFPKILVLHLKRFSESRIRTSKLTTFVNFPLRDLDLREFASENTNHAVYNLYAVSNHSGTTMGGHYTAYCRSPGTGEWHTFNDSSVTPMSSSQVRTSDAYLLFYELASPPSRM
SMILES,"activity change, negative = inhibition",Potency
Cc1nnc(SCC(=O)NCCOc2ccc(Cl)cc2)n1-c1ccccc1,inactive,
Cc1cc(NC(=O)CSc2nnc(-c3ccc(Cl)s3)o2)no1,inactive,
Cc1oc(-c2ccccc2F)nc1CS(=O)(=O)CC(=O)NCCCN(C)C1CCCCC1,inactive,
CN1CCC2(CC1)CCN(S(=O)(=O)c1ccccc1)CC2,inactive,
CN(Cc1ccco1)c1ncncc1-c1ccoc1,inactive,
CSCCC1NC2(C(=O)Nc3ccc(Cl)cc32)[C@@H]2C(=O)N(C3CCCC3)C(=O)[C@H]12 (some centres not stated),inactive,
CCC12CN3CC(CC)(CN(C1)C31C(=O)N(C)c3ccc(C)cc31)C2=O (configuration not stated),inactive,
COC1[C@H](OC(N)=O)C(O)[C@H](Oc2ccc3c(O)c(NC(=O)c4ccc(O)c(CC=C(C)C)c4)c(=O)oc3c2C)OC1(C)C (some centres not stated),inactive,
CSCCC(NC(=O)c1ccc(=O)n(C)n1)c1nc2ccccc2[nH]1 (configuration not stated),inactive,
Oc1cc(O)c2c(c1)OC(c1ccc(O)c(O)c1)C(O)C2 (configuration not stated),inactive,
Cc1cccc(-n2ncc3c(N4CCc5ccccc54)ncnc32)c1,inactive,
CC(=O)OCC(=O)[C@@]1(O)CCC2C3CCC4=CC(=O)CC[C@@]4(C)[C@]3(F)C(O)C[C@]21C (some centres not stated),inactive,
CC(=NCc1ccco1)C1=C(O)c2ccccc2C1=O,inactive,
CC[C@@H]1Cc2cc(O)ccc2C2=C1c1ccc(O)cc1C[C@H]2CC,,25.1 µM (active)
C=C1C([C@@]2(C)C(OC(C)=O)CC(=O)O[C@@](C)(COC(C)=O)C2CC(=O)OC)C(OC=O)C(OC(=O)C(O)C(C)CC)[C@]2(C)C(c3ccoc3)CC(=O)C12O (some centres not stated),inactive,
Nc1nc2nc(Cl)[nH]c2c(=O)[nH]1,inactive,
CCOc1ccccc1N(CC(=O)Nc1ccccc1C(=O)OC)S(C)(=O)=O,-1.62% [at 7.66 µM],
CCOC(=O)CSc1nc2c(c(=O)n(Cc3ccccc3Cl)c(=O)n2C)n1C,inactive,
COc1cc(OC)c(NC(=O)c2ccc(Br)o2)cc1Cl,12% [at 7.66 µM],
CC(Sc1nncs1)C(=O)NCc1ccc2c(c1)OCO2 (configuration not stated),inactive,
CCN(CC)CCN1C(=O)C(=O)/C(=C(/O)c2ccccc2)C1c1ccccc1F (configuration not stated),inactive,
CCOC(=O)c1ccc(NC(=O)CSc2nnc(COc3ccccc3OC)n2C)cc1,inactive,
NC(=O)C1CC=CCC1C(=O)OCC(Cl)=C(Cl)Cl (configuration not stated),inactive,

SMILES,"activity change, negative = inhibition",Potency
Cc1cccc(CC(=O)Nc2c3c(nn2-c2cccc(Cl)c2)CS(=O)C3)c1 (configuration not stated),inactive,
CC1O[C@@H](Oc2c(-c3ccc(O)c(O)c3)oc3cc(O)cc(O)c3c2=O)C(O)C(O)C1O (some centres not stated),inactive,
Cc1c(O)cc(O)c2c(=O)c(-c3ccc(O)cc3)coc12,inactive,
CC1CC[C@@]23CCC4(C)[C@@]5(C)CCC6C(C)(C)C(O)CC[C@@]6(C)C5C=C[C@@]4(OC2=O)C3C1C (some centres not stated),inactive,
COc1cc(OC)c2c(c1Cl)OC1(C2=O)C(O)=CC(=O)CC1C (configuration not stated),inactive,
COC(=O)[C@H](C)NC(=O)Nc1ccc(OC(F)(F)F)cc1,inactive,
COc1ccc(C2C(C#N)=C(N)Oc3n[nH]c(C)c32)cc1CN1CCN(c2ccc(F)cc2)CC1 (configuration not stated),inactive,
CCOC(=O)[C@H]1CCC[C@@H](NS(=O)(=O)c2ccc(NC(C)=O)cc2)C1,inactive,
Nc1ncnc2c1ncn2C1CC(O)C(CO)O1 (configuration not stated),inactive,
CN1CC(=O)N=C1N,inactive,
CCOc1ccccc1Nc1nnc(SCc2ccc(C(=O)OC)o2)s1,inactive,
CC(C)c1nnc(NC(=O)C2CCCN2S(=O)(=O)c2ccc(Cl)cc2)s1 (configuration not stated),inactive,
CCOC(=O)N1CCN(C(=O)COc2ccc(Br)cc2)CC1,10.7% [at 7.66 µM],
Cc1cccc(C(=O)Nc2ccc(CC(=O)O)cc2)c1,inactive,
CC(C)(C)c1ccc(C(=O)CSc2ncn[nH]2)cc1,inactive,
COC(=O)c1cccc(NC(=O)CSc2nc(C)cc(=O)[nH]2)c1,inactive,
O=C(NCc1ccc2c(c1)OCO2)c1cc2c(s1)CS(=O)(=O)C2,inactive,
CCOC(=O)N1CCN(C(=O)CN(c2ccc(C)c(C)c2)S(=O)(=O)c2ccccc2)CC1,inactive,
Cc1ccc(C)c(NC(=O)C2CC(=O)N(C(C)C)C2)c1 (configuration not stated),inactive,
CC1CCN(C(=O)Cn2cc(C(=O)c3ccco3)c3ccccc32)CC1,inactive,
Cc1cc(=O)[nH]c(=S)[nH]1,inactive,
O=c1c2ccccc2oc2nc(C3CCCCC3)n(Cc3ccco3)c(=O)c12,inactive,
C/C(=C\C(=O)c1ccc(Br)cc1)N1CCCCC1,inactive,

SMILES,"activity change, negative = inhibition",Potency
Cc1cccc2c3c(ccc12)C1=C(C(=O)C3=O)C(C)CO1 (configuration not stated),inactive,
COc1ccc(-c2ccc(-c3noc(-c4ccncc4)n3)c(OC)n2)cc1,inactive,
O=C1CCC(=O)N1CCOP1(=O)COc2ccccc2OC1,inactive,
COCCCN1C(=O)c2ccc(C(=O)Nc3ccc(OC)cc3OC)cc2C1=O,inactive,
Cc1ccc(NC(=O)C2CC(c3ccc(F)cc3)=NO2)cc1 (configuration not stated),inactive,
C=C1C(=O)C23C(O)C1CCC2[C@]12COC3(O)C(O)C1C(C)(C)CC[C@H]2O (some centres not stated),inactive,
CN(C)c1cc(N)c2ccccc2n1 (tested in a mixture with another compound),inactive,
COCCCN1C(=O)C(=O)/C(=C(/O)c2ccc3c(c2)CC(C)O3)C1c1cccnc1 (configuration not stated),inactive,
O=C(NCCSc1ccccc1)c1ccco1,inactive,
CN1CCCc2cc(C#N)c(=O)[nH]c21,2.48% [at 7.66 µM],
CCCC(CCC(=O)OC)(C(=O)OCC)c1csc(N)n1 (configuration not stated),inactive,
COc1cccc(C2/C(=C(/O)c3ccc(F)cc3)C(=O)C(=O)N2CCN(C)C)c1 (configuration not stated),4.13% [at 7.66 µM],
O=C(Oc1cc(OC(=O)c2ccccc2)c2c(c1)OC(c1ccc(OC(=O)c3ccccc3)c(OC(=O)c3ccccc3)c1)[C@@H](OC(=O)c1ccccc1)C2)c1ccccc1 (some centres not stated),inactive,
CCOC(=O)C1Cn2c(nc3c(c2=O)C(C)(CC)Cc2ccccc2-3)S1 (configuration not stated),inactive,
COc1c2c(cc3occ(-c4ccc5c(c4)OCO5)c(=O)c13)OC(C)(C)C=C2,inactive,
COc1cccc(C(CC(=O)NCCN2CCOCC2)NS(=O)(=O)c2ccc(C)cc2)c1OC (configuration not stated),inactive,
c1cncc(CNc2ccnc(-c3ccc4c(c3)OCO4)n2)c1,inactive,
Cc1ccccc1-c1nc(N(C)Cc2ccco2)c2ccccc2n1,inactive,
CS(=O)(=O)N1CCC2(CC1)CN(Cc1cc(C(F)(F)F)cc(C(F)(F)F)c1)C2,inactive,
O=C(CN1CCOCC1)Nc1c(-c2ccccc2)c2cc(Br)ccc2[nH]c1=O,inactive,
CC(C)=CCC/C(C)=C/CC/C(C)=C/CC/C(C)=C/CO,inactive,
